# Most compounds without a hit are left out; they make up all but 7.8% or so of the library.
# Vaccinia mCherry – vaccinia inhibition (mCherry reporter) | Potency, µM (top dose mostly 36.5 µM), for inactives: at the top dose activity change, negative = inhibition, most hits filed as inhibitors | 310,000 compounds, 0.63% hits | Vaccinia virus mCherry reporter infection, fluorescence; calls by dose curve; tested in A549 cells; also: potency is read from the fitted curve at half-maximal effect; nearly all actives have a fitted effect of over 35% in size
# HCV inh – inhibitors of hepatitis C virus infection; Huh7.5.1 HCVcc-Cre infection, luciferase reporter, 44 h; Potency, µM (series often up to 41.8 µM), for the others: at the top dose activity change, negative = inhibition, usual class: inhibitors; 340,000 compounds, 3.4% hits; AID 651820; active = well fitted inhibition curve with a large enough effect; inconclusive = small, poorly fitted or top-dose-only effect, or another doubt; inactive = no such curve, though single readings can be large or run the other way; also: potency is read from the fitted curve at half-maximal effect
#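 Whole-lifecycle infectious HCVcc-Cre system; cells 1,000/well, compound then virus (~0.5 moi) added 4 h after plating, 44 h culture. Luciferase read 15 sec following 15 min substrate incubation, room temp.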
# LASV entry inh – Lassa virus entry inhibition; Potency, µM (doses to about 37.9 µM), for the others: at the highest dose activity change, negative = inhibition, actives largely listed as inhibitors; 300,000 compounds, 1.2% hits; AID 540256; Lassa virus pseudotype entry inhibition, cell reporter; calls by dose curve; tested in HEK293 cells; also: potency is read from the fitted curve at half-maximal effect; nearly all actives have a fitted effect of over 50% in size
# VACV Venus inh – vaccinia inhibition (Venus reporter); Vaccinia virus Venus reporter expression, fluorescence; Potency, µM (highest dose often 36.5 µM), without a hit: at the highest dose activity change, negative = inhibition, hits mostly inhibitors; 330,000 compounds, 0.46% hits; calls by dose curve; tested in A549 cells; also: potency is read from the fitted curve at half-maximal effect; nearly all actives have a fitted effect of over 30% in size
# MARV entry inh – inhibitors of Marburg virus binding or cell entry | Marburg virus pseudotyped entry inhibition, cell reporter | Potency, µM (highest dose often 37.8 µM), for the others: at the highest dose activity change, negative = inhibition, most hits filed as inhibitors | 300,000 compounds, 1.8% hits; calls by dose curve; tested in HEK293 cells; also: potency is read from the fitted curve at half-maximal effect
# HCMV antiviral – human cytomegalovirus inhibition | HFF cells, HCMV-luciferase reporter, 72 h; stronger effect = lower value | activity change, negative = inhibition, % at 57.5 µM | 410,000 compounds, 4.5% hits; in the data active = activity change below about -60%; inconclusive = no clear call, values can overlap the other calls; inactive = above about -39%
#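 After 16 h attachment at 37C, HFF cells received test compound and HCMV-luciferase (1 PFU/cell); reporter luminescence read 72 h later, data normalized against buffer-only and known inhibitor Salinomycin.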
# * = called active by the depositor; i = inactive; ? = inconclusive; . = not tested or not shown; [ ] = remark or other dose. % is scaled to controls: 0 for no effect and ±100 for the full control effect.
SMILES,Vaccinia mCherry,HCV inh,LASV entry inh,VACV Venus inh,MARV entry inh,HCMV antiviral
Cc1cc(C(=O)CSc2nnnn2C)c(C)n1-c1ccc2c(c1)OCCO2,.,-8%,27%,.,-22%,53
Nc1cnccn1,-7%,.,.,-4%,.,.
COC(=O)c1ccc(COc2ccccc2/C=C(\C#N)C(=O)Nc2c(C)cc(C)cc2C)cc1,-26%,?,?,-24%,?,-93*
CC(C)Cn1c(=O)c2sccc2n2c(CCCC(=O)NCc3ccccc3Cl)nnc12,-9%,.,9%[46.1 µM],0%,.,29
COc1ccc(C2=C3C(=O)OCC3Cc3ncn(Cc4ccccc4)c32)cc1 (stereo unspecified),-6%,5%,.,-9%,.,-76*
CCCc1ccc(S(=O)(=O)N2CCC(c3nnc(-c4cccc(C)c4)o3)CC2)cc1,-15%,.,2%[46.1 µM],-19%,-25%[46.1 µM],-78*
Nc1nc2n(n1)[C@@H](c1cccs1)C[C@H](c1ccc(F)cc1)N2,.,.,.,.,-1%,.
C[n+]1c2n(c3ccccc31)N=C(c1cc(C(C)(C)C)c(O)c(C(C)(C)C)c1)CS2,?,?,?,10µM*,11µM*,-101*
CC(C)Nc1nc(NCCOc2ccccc2Cl)c2sc(-c3ccccc3)cc2n1,?,.,.,-27%,.,-101*
Cc1cc(C)n2c(Nc3ccc4c(c3)OCCO4)c(-c3ccc(F)cc3)nc2n1,23%,.,.,0%,.,74
Cc1ccc(-n2cc(CNCCc3cscn3)c(-c3ccc(F)cc3)n2)cc1,i,?,?,-20%,13µM*,-30
COc1cccc(-c2cc(C(=O)Nc3cccc(O)c3)no2)c1,.,-22%,6.5µM*,.,4.6µM*,85
C#CCN(C[C@@H]1[C@@H](OC(=O)NCC2CCCCC2)[C@@H](OC(=O)NCC2CCCCC2)Cn2c(=O)ccc(=O)n21)S(=O)(=O)c1ccc(C)cc1,?,.,.,7.9µM*,.,-102*
C/C(=N\NC(=O)COc1ccc(C(C)(C)C)cc1)c1ccccc1,-7%,-23%,-5%,1%,-4%[46.1 µM],7
CC(=O)Nc1ccc(S(=O)(=O)Oc2ccccc2N2C(=O)C3C4CCC(C4)C3C2=O)cc1 (stereo unspecified),i,.,2.8µM*,20%,10µM*,-34
CCCC1=Nc2cc(C(=O)NCCc3ccccc3)ccc2Sc2ccc(C)cc21,-7%,.,-11%[46.1 µM],?,?,-67*
COc1cc(CNc2cccc3[nH]c(C(F)(F)F)nc23)cc(OC)c1,.,11µM*,.,.,.,?
CCOC(=O)c1ccccc1NC(=O)N1CCOc2ccc(Cl)cc21,-4%,.,8%[46.1 µM],-14%,.,-61*
O=C(CCCCCn1c(=S)[nH]c2ccc(N3CCOCC3)cc2c1=O)NCc1cccc(Cl)c1,1%,?,-26%,0%,?,-71*
CCc1ccc(NC(=O)Cn2cnc3sc(C)c(S(=O)(=O)N4CCN(c5ccccc5OC)CC4)c3c2=O)cc1,-1%,.,14%[46.1 µM],-7%,?,15
CCN(CC)c1ccc(-c2n[nH]c(=S)n2-c2ccccc2)cc1,-18%,11µM*,?,?,-6%[46.1 µM],67
Cc1ccc(Nc2nc(C)cc(C)n2)c(C(=O)O)c1,-18%,.,10%[46.1 µM],-13%,.,15
CCn1ncc(C2=NOC(C(=O)NCc3ccccc3)C2)c1C (stereo unspecified),.,-20%,-22%,.,?,-60*
CC(C)CCC(CCNCc1ccccn1)c1ccc2c(c1)OCO2 (stereo unspecified),.,-17%,.,.,.,27

# Screening data deposited in PubChem by National Center for Advancing Translational Sciences (NCATS).
